Source: PubChem BioAssay (EPA / NIEHS)
The source made the active and inactive calls. Rule for the calls: active = hit-call score of the fitted dose curve at least 0.9, where 1 is the maximum; inactive = score below 0.9.

Key:
[1] = read-out: Macrophage colony-stimulating factor (MCSF), CSF1 (gene 1435); assay: BSK_hDFCGF_MCSF: BioMAP Diversity Plus: hDFCGF Assay for Macrophage colony-stimulating factor (MCSF) Biomarker Activity (AID 2283060); conditions: primary human foreskin fibroblasts; actives raise or lower the signal
Outline: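 M-CSF levels read by ELISA at 24 h post-dosing in human skin fibroblasts. Parallel cultures stained with SRB assessed cytotoxicity at the same time point; response fitted in both directions against the DMSO baseline.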

[2] = BSK_hDFCGF_SRB: Viability Assessment in the BioMAP Diversity Plus: hDFCGF Assay (AID 2283061); conditions: primary human foreskin fibroblasts;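 note: cells exposed to compound for 24 h before the read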
Outline: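 Viability was read as total protein: after 10% TCA fixation, wells were stained with 0.1% sulforhodamine B and read at 560 nm. Primary human foreskin fibroblasts were dosed for 24 h, with bidirectional fitting versus DMSO.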

[3] = read-out: TIMP metallopeptidase inhibitor 1 (TIMP1), TIMP1 (gene 7076); assay: BSK_hDFCGF_TIMP1: BioMAP Diversity Plus: hDFCGF Assay for TIMP metallopeptidase inhibitor 1 (TIMP1) Biomarker Activity (AID 2283062); conditions: primary human foreskin fibroblasts; actives raise or lower the signal
Outline: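 TIMP-1 measured by ELISA 24 h after chemical dosing of primary human skin fibroblasts, with gain or loss fitted relative to DMSO. Parallel SRB staining (560 nm) monitored overt cytotoxicity.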

[4] = read-out: Monokine induced gamma interferon (MIG), CXCL9 (gene 4283); assay: BSK_hDFCGF_MIG: BioMAP Diversity Plus: hDFCGF Assay for Monokine induced gamma interferon (MIG) Biomarker Activity (AID 2283063); conditions: primary human foreskin fibroblasts; actives raise or lower the signal
Outline: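 Human primary foreskin fibroblasts in the hDFCGF system, exposed to test chemical for 24 h; MIG measured by ELISA. Bidirectional curve fitting against DMSO negative control as activity baseline.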

[5] = read-out: Matrix Metallopeptidase 1 (MMP1), MMP1 (gene 4312); assay: BSK_hDFCGF_MMP1: BioMAP Diversity Plus: hDFCGF Assay for Matrix Metallopeptidase 1 (MMP1) Biomarker Activity (AID 2283064); conditions: primary human foreskin fibroblasts; actives raise or lower the signal
Outline: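 Primary human foreskin fibroblasts in the hDFCGF system were dosed with test chemical, and MMP1 was measured by ELISA 24 h later. Values come from bidirectional curve fitting against the DMSO baseline.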

[6] = read-out: Vascular cell adhesion molecule 1 (VCAM1), VCAM1 (gene 7412); assay: BSK_hDFCGF_VCAM1: BioMAP Diversity Plus: hDFCGF Assay for Vascular cell adhesion molecule 1 (VCAM1) Biomarker Activity (AID 2283065); conditions: primary human foreskin fibroblasts; actives raise or lower the signal;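 for AC50: VCAM-1 protein level quantified by ELISA after 24 h chemical exposure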
Outline: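 ELISA readout of VCAM-1 on human dermal fibroblast primary cultures, 24 h after chemical exposure. Gain or loss of signal fitted in both directions against DMSO baseline.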

[7] = read-out: Plasminogen activator inhibitor-1 (PAI1), SERPINE1 (gene 5054); assay: BSK_hDFCGF_PAI1: BioMAP Diversity Plus: hDFCGF Assay for Plasminogen activator inhibitor-1 (PAI1) Biomarker Activity (AID 2283066); conditions: primary human foreskin fibroblasts; actives raise or lower the signal
Outline: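 Human foreskin fibroblast primary cells, 24 h chemical exposure; PAI-1 measured by ELISA. Bidirectional fitting relative to DMSO; parallel cultures stained with SRB for total protein to flag overt cytotoxicity.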

[8] = read-out: Intercellular Adhesion Molecule 1 (ICAM1), ICAM1 (gene 3383); assay: BSK_KF3CT_ICAM1: BioMAP Diversity Plus: KF3CT Assay for Intercellular Adhesion Molecule 1 (ICAM1) Biomarker Activity (AID 2283067); conditions: primary human keratinocytes with fibroblasts; actives raise or lower the signal
Outline: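 Cell-surface ICAM-1 was measured by ELISA 24 h after dosing primary human skin keratinocytes co-cultured with fibroblasts. Parallel SRB staining tracked overt cytotoxicity. Gain or loss of signal was fitted relative to DMSO.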

[9] = read-out: Interferon-gamma inducible Protein 10 (IP10), CXCL10 (gene 3627); assay: BSK_KF3CT_IP10: BioMAP Diversity Plus: KF3CT Assay for Interferon-gamma inducible Protein 10 (IP10) Biomarker Activity (AID 2283068); conditions: primary human keratinocytes with fibroblasts; actives raise or lower the signal
Outline: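 ELISA read-out of IP-10 after 24 h chemical dosing of human skin primary co-culture (keratinocytes, foreskin fibroblasts). Gain or loss of signal relative to DMSO, bidirectional curve fit.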

[10] = read-out: Interleukin-1 alpha (IL1a), IL1A (gene 3552); assay: BSK_KF3CT_IL1a: BioMAP Diversity Plus: KF3CT Assay for Interleukin-1 alpha (IL1a) Biomarker Activity (AID 2283070); conditions: primary human keratinocytes with fibroblasts; actives raise or lower the signal
Outline: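 Human keratinocyte plus foreskin fibroblast primary co-culture, sampled 24 h after chemical dosing. IL-1a measured by ELISA; responses fitted bidirectionally against DMSO baseline (negative control), so gain or loss of signal both count.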

[11] = read-out: TIMP metallopeptidase inhibitor 2 (TIMP2), TIMP2 (gene 7077); assay: BSK_KF3CT_TIMP2: BioMAP Diversity Plus: KF3CT Assay for TIMP metallopeptidase inhibitor 2 (TIMP2) Biomarker Activity (AID 2283071); conditions: primary human keratinocytes with fibroblasts; actives raise or lower the signal
Outline: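 Co-culture of human primary keratinocytes and foreskin fibroblasts, measured 24 h after chemical dosing. TIMP-2 quantified by ELISA and fitted in both directions relative to DMSO. Cytotoxicity checked in parallel cultures by SRB total-protein staining.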

[12] = read-out: Transforming growth factor beta 1 (TGFb1), TGFB1 (gene 7040); assay: BSK_KF3CT_TGFb1: BioMAP Diversity Plus: KF3CT Assay for Transforming growth factor beta 1 (TGFb1) Biomarker Activity (AID 2283072); conditions: primary human keratinocytes with fibroblasts; actives raise or lower the signal
Outline: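 Human keratinocyte/foreskin fibroblast co-culture; TGF-b1 measured by ELISA 24 h after dosing, fitted bidirectionally versus DMSO. Cytotoxicity checked in parallel cultures by total protein (SRB staining, 560 nm).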

[13] = read-out: C-C motif chemokine 2 (Homo sapiens) (UniProt P13500); assay: BSK_KF3CT_MCP1: BioMAP Diversity Plus: KF3CT Assay for Monocyte Chemoattractant Protein 1 (MCP1/CCL2) Biomarker Activity (AID 2283073); conditions: primary human keratinocytes with fibroblasts; actives raise or lower the signal
Outline: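 ELISA read-out of MCP-1, 24 h post-dose, in primary human skin keratinocytes co-cultured with fibroblasts. Parallel SRB staining monitors cytotoxicity; changes fitted both directions relative to DMSO.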

[14] = read-out: Matrix Metallopeptidase 9 (MMP9), MMP9 (gene 4318); assay: BSK_KF3CT_MMP9: BioMAP Diversity Plus: KF3CT Assay for Matrix Metallopeptidase 9 (MMP9) Biomarker Activity (AID 2283074); conditions: primary human keratinocytes with fibroblasts; actives raise or lower the signal
Outline: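 Keratinocyte plus foreskin fibroblast human primary skin co-culture was dosed with chemical and MMP-9 was quantified by ELISA 24 h later. Bidirectional curve fitting used DMSO as negative control and activity baseline.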

[15] = read-out: urokinase plasminogen activator (uPA), PLAU (gene 5328); assay: BSK_KF3CT_uPA: BioMAP Diversity Plus: KF3CT Assay for urokinase plasminogen activator (uPA) Biomarker Activity (AID 2283075); conditions: primary human keratinocytes with fibroblasts; actives raise or lower the signal
Outline: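 Human keratinocyte plus foreskin fibroblast primary co-culture exposed to chemical for 24 h. uPA levels were quantified by ELISA, and activity was fitted bidirectionally against a DMSO negative-control baseline.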

CD40, CD40 (gene 958) = assay: BSK_LPS_CD40: BioMAP Diversity Plus: LPS Assay for CD40 Biomarker Activity (AID 2283076); conditions: primary human HUVEC with PBMC; actives raise or lower the signal
Outline: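 In the LPS system of human endothelial cells with peripheral blood mononuclear cells, CD40 levels were read by ELISA 24 h post-treatment. Signal changes in either direction were fitted against the DMSO baseline, with parallel SRB protein staining.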

[16] = read-out: E-selectin (Homo sapiens) (UniProt P16581); assay: BSK_LPS_Eselectin: BioMAP Diversity Plus: LPS Assay for Eselectin Biomarker Activity (AID 2283077); conditions: primary human HUVEC with PBMC; actives raise or lower the signal
Outline: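 E-selectin ELISA on LPS-stimulated endothelial cell/PBMC co-cultures, read 24 h post-treatment; gains and losses fitted against DMSO. Parallel SRB staining (0.1% SRB after 10% TCA fixation, 560 nm) flags overt cytotoxicity.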

[17] = read-out: Interleukin-8 (IL8), CXCL8 (gene 3576); assay: BSK_LPS_IL8: BioMAP Diversity Plus: LPS Assay for Interleukin-8 (IL8) Biomarker Activity (AID 2283078); conditions: primary human HUVEC with PBMC; actives raise or lower the signal
Outline: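 ELISA read-out of IL-8 after 24 h chemical treatment of LPS-activated endothelial/PBMC human primary co-cultures. Changes either up or down relative to DMSO; overt cytotoxicity checked by sulforhodamine B staining in parallel wells.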

[18] = BSK_LPS_SRB: Viability Assessment in the BioMAP Diversity Plus: LPS Assay (AID 2283079); conditions: primary human HUVEC with PBMC;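 note: total protein by sulforhodamine B absorbance as a cytotoxicity measure; measured one day after compound addition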
Outline: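 SRB viability endpoint: cells fixed with 10% TCA, stained with 0.1% SRB, read at 560 nm, 24 h post-dose. HUVEC/PBMC co-culture; signal change in either direction scored relative to DMSO.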

Measured: AC50

E-selectin (Homo sapiens), sequence (P16581 whole entry, looked up): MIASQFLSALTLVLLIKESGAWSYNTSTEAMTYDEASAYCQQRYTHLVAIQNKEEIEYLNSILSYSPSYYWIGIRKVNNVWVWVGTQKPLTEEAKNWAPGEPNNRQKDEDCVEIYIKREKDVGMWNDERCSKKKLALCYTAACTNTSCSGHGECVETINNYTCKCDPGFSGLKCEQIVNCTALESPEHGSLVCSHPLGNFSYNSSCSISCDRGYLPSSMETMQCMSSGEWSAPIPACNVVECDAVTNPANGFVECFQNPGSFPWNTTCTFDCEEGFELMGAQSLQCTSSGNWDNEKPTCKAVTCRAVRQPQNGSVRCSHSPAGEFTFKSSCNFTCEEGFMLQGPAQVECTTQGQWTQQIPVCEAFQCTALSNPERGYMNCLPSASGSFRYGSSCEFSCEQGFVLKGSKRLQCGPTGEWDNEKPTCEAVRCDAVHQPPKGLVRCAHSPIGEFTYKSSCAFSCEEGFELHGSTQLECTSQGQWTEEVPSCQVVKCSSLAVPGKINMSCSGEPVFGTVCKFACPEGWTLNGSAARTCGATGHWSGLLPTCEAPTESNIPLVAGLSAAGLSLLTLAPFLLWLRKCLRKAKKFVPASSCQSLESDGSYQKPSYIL

CNC(=O)Oc1cccc(N=CN(C)C)c1
inactive: [2] | [3] | [5] | [7] | [8] | [9] | [10] | [11] | [12] | [13] | [14] | [15] | [18]
active: [1] 15.9 µM | [4] 15.4 µM | [6] 8.35 µM | CD40, CD40 (gene 958) 13.5 µM | [16] 20 µM | [17] 20 µM

CCCN(CCOc1c(Cl)cc(Cl)cc1Cl)C(=O)n1ccnc1
active: [1] 23.8 µM | [2] 16 µM | [7] 23.9 µM | CD40, CD40 (gene 958) 20 µM | [18] 31.4 µM
inactive: [3] | [4] | [5] | [6] | [8] | [9] | [10] | [11] | [12] | [13] | [14] | [15] | [16] | [17]

O=[N+]([O-])/N=C1\NCCN1Cc1ccc(Cl)nc1
inactive: [1] | [2] | [3] | [4] | [5] | [6] | [7] | [8] | [9] | [10] | [11] | [12] | [13] | [14] | [15] | CD40, CD40 (gene 958) | [16] | [17] | [18]

CC(C)(C)C(O)C(Oc1ccc(Cl)cc1)n1cncn1 (centres undefined)
inactive: [1] | [2] | [3] | [4] | [5] | [6] | [7] | [8] | [9] | [10] | [11] | [12] | [13] | [14] | [15] | CD40, CD40 (gene 958) | [16] | [17] | [18]

CC1(c2ccc(Oc3ccccc3)cc2)OC(=O)N(Nc2ccccc2)C1=O (centres undefined)
active: CD40, CD40 (gene 958) 24.1 µM | [16] 20 µM | [17] 20 µM | [18] 31 µM
inactive: [1] | [2] | [3] | [4] | [5] | [6] | [7] | [8] | [9] | [10] | [11] | [12] | [13] | [14] | [15]

CCCN(CCC)c1c([N+](=O)[O-])cc(C(F)(F)F)cc1[N+](=O)[O-]
active: [1] 28.6 µM | [2] 30.9 µM | [5] 4.1 µM | [6] 7.77 µM | [7] 29.4 µM | [9] 28.8 µM | CD40, CD40 (gene 958) 20.4 µM | [16] 15.2 µM
inactive: [3] | [4] | [8] | [10] | [11] | [12] | [13] | [14] | [15] | [17] | [18]

Clc1ccccc1-c1nnc(-c2ccccc2Cl)nn1
active: [10] 2.76 µM
inactive: [1] | [2] | [3] | [4] | [5] | [6] | [7] | [8] | [9] | [11] | [12] | [13] | [14] | [15] | CD40, CD40 (gene 958) | [16] | [17] | [18]

O=C(NC(=O)c1c(F)cccc1F)Nc1ccc(OC(F)(F)C(F)OC(F)(F)F)c(Cl)c1 (centres undefined)
inactive: [1] | [2] | [3] | [4] | [5] | [6] | [7] | [8] | [9] | [10] | [11] | [12] | [13] | [14] | [15] | CD40, CD40 (gene 958) | [16] | [17] | [18]

CC1(C)C(C=C(Cl)Cl)C1C(=O)OC(C#N)c1ccc(F)c(Oc2ccccc2)c1 (centres undefined)
active: [2] 31.1 µM | [17] 20 µM | [18] 6.63 µM
inactive: [1] | [3] | [4] | [5] | [6] | [7] | [8] | [9] | [10] | [11] | [12] | [13] | [14] | [15] | CD40, CD40 (gene 958) | [16]

COP(=S)(OC)Oc1ccc([N+](=O)[O-])cc1
inactive: [2] | [4] | [5] | [6] | [8] | [10] | [12] | [13] | [14] | [15] | [16] | [17]
active: [1] 11.1 µM | [3] 5.75 µM | [7] 6.41 µM | [9] 9.18 µM | [11] 34.6 µM | CD40, CD40 (gene 958) 20 µM | [18] 10.5 µM

COc1nn(CSP(=S)(OC)OC)c(=O)s1
active: [16] 4.79 µM
inactive: [1] | [2] | [3] | [4] | [5] | [6] | [7] | [8] | [9] | [10] | [11] | [12] | [13] | [14] | [15] | CD40, CD40 (gene 958) | [17] | [18]
